{"source": "PubChem BioAssay (Tox21)", "note": "Values without a mark were called inactive. Activity calls are given as the source filed them. The call rests on the fitted dose curve; in most records, active means well fitted curve in the direction sought with a large enough effect in the repeat runs; inconclusive means weak or mixed curves; inactive means flat fitted curve, though single readings scatter. On the % scale 0 is the no-effect control and ±100 the full control effect.", "data": [{"test": "qHTS assay to test for compound auto fluorescence at 460 nm (blue) in HEK293 cells (AID 720678)", "settings": "blue autofluorescence 405/460 nm; series mostly up to 91.3 µM; fluorescence, % of triamterene: at the top concentration", "from_the_text": "National Center for Advancing Translational Sciences [NCATS]\nNIH Chemical Genomics Center [NCGC]\nU.S. Environmental Protection Agency [EPA]\nNational Institutes of Environmental Health Sciences [NIEHS]\nNational Toxicology Program [NTP]\nU.S. Food and Drug Administration [FDA]\nCompound auto fluorescence often interferes with screening of the compound library against various biological targets and signaling pathways. Some of these compounds may have fluorophoric properties. Such properties may interfere with the assay outputs resulting in false positives and/or negatives. To decrease such complications and ensure the compound activities are relevant in terms of biological response, the Tox21 10K compound library was screened for auto fluorescence.\nFrom the fluorophores used as reporter signals in our screening assays, the auto fluorescence equivalencies of compounds against three fluorophores have been evaluated: Triamterene, Fluorescein and Rose Bengal sodium for blue, green and red fluorescence, respectively. The fluorescence intensities were measured using Excitation/Emission wavelengths at 405/460nm, 485/535nm and 540/590nm for blue, green and red labels, respectively. This assay includes the blue fluorescence data.\nTox21 Assay Protocol Summary:\n2,000 HEK293 cells in 5 uL of culture medium containing 10% dialyzed FBS per well were dispensed into black wall/clear bottom 1536-well plates using a Multidrop Combi Dispenser (Thermo Scientific). The assay plates were incubated for 4-5 hr at 37C to allow cell attachment to the well bottom, followed by the transfer of 23 nL compound or DMSO vehicle by a pintool work station (Kalypsys, San Diego, CA). After the assay plates were incubated overnight at 37C and 5% CO2, fluorescence intensities in the assay plates were measured by an Envision (PerkinElmer, Shelton, CT) plate reader using three labels for measuring blue, green and red fluorescence at […] 460, 535 and 590nm respectively.", "values": [{"smiles": "CC(=O)Oc1cccc(C)c1", "fluorescence, % of triamterene": "-0.0287% [at 46 µM]"}, {"smiles": "CN1CC(=O)N/C1=N/C(=O)Nc1cccc(Cl)c1", "outcome": "inactive"}, {"smiles": "CC(=O)c1ccc2ccccc2c1", "fluorescence, % of triamterene": "0.0349%"}, {"smiles": "C[C@H]1C[C@H]2[C@@H]3CCC4=CC(=O)C=C[C@]4(C)[C@H]3C(=O)C[C@]2(C)[C@@]1(O)C(=O)CO", "fluorescence, % of triamterene": "-0.109% [at 46 µM]"}, {"smiles": "CO[C@@]1(NC(=O)C(C(=O)O)c2ccc(O)cc2)C(=O)N2C(C(=O)O)=C(CSc3nnnn3C)CO[C@@H]21", "note": "(stereo not given in full)", "fluorescence, % of triamterene": "0.184% [at 18.6 µM]"}, {"smiles": "CC(=O)N[C@H]1[C@H]([C@H](O)[C@H](O)CO)OC(C(=O)O)=C[C@@H]1N=C(N)N", "fluorescence, % of triamterene": "-0.0732% [at 46 µM]"}, {"smiles": "CCN(CC#N)c1cccc(C)c1", "fluorescence, % of triamterene": "-0.121%"}, {"smiles": "CC(=O)OCC(=O)[C@@]1(O)[C@H](C)C[C@H]2[C@@H]3CCC4=CC(=O)C=C[C@]4(C)[C@@]3(F)[C@@H](O)C[C@@]21C", "outcome": "inactive"}, {"smiles": "CCC(=O)OCc1ccccc1", "fluorescence, % of triamterene": "0.0322%"}, {"smiles": "CCC(C(=O)NC(=O)NC(C)=O)c1ccccc1", "note": "(stereo not given)", "fluorescence, % of triamterene": "0.0118% [at 46 µM]"}, {"smiles": "CN(C)CCN(C)CCN(C)C", "fluorescence, % of triamterene": "-0.119%"}, {"smiles": "CCCCCCCCCCCCSC", "fluorescence, % of triamterene": "-0.158%"}, {"smiles": "COC(=O)C1=C(C)NC(C)=C(C(=O)OC(C)C)C1c1cccc2nonc12", "note": "(stereo not given)", "fluorescence, % of triamterene": "-0.009% [at 18.6 µM]"}, {"smiles": "CC1=CCC(O)(C(C)C)CC1", "note": "(stereo not given)", "fluorescence, % of triamterene": "0.0141%"}, {"smiles": "CCCCc1nc(Cl)c(CO)n1Cc1ccc(-c2ccccc2-c2nn[nH]n2)cc1", "fluorescence, % of triamterene": "-0.236% [at 46 µM]"}, {"smiles": "CC[N+](CC)(CC(=O)Nc1c(C)cccc1C)Cc1ccccc1", "note": "(tested in a mixture with another compound)", "fluorescence, % of triamterene": "-0.107%"}, {"smiles": "CC(C)COC(=O)c1ccc(N)cc1", "fluorescence, % of triamterene": "-0.0387% [at 46 µM]"}, {"smiles": "CCCCCCC1CCC(=O)O1", "note": "(stereo not given)", "fluorescence, % of triamterene": "-0.0109% [at 95.7 µM]"}, {"smiles": "C=CCCC(=O)O", "fluorescence, % of triamterene": "-0.0604%"}, {"smiles": "Nc1ccn([C@@H]2O[C@H](CO)[C@@H](O)C2O)c(=O)n1", "note": "(stereo not given in full)", "outcome": "inactive"}, {"smiles": "COc1cc2c(cc1OC)-c1cc3ccc(OC)c(OC)c3c[n+]1CC2", "fluorescence, % of triamterene": "0.0669%"}, {"smiles": "CC1(C)[C@@H]2CC[C@@]1(C)[C@H](O)C2", "fluorescence, % of triamterene": "0.0135%"}, {"smiles": "Cc1nc2ccc(CN(C)c3ccc(C(=O)N[C@@H](CCC(=O)O)C(=O)O)s3)cc2c(=O)[nH]1", "outcome": "inactive"}, {"smiles": "O=C1CCCCCCCCCCCCCCO1", "fluorescence, % of triamterene": "0.0429%"}, {"smiles": "CCOc1ccc2nc(S(N)(=O)=O)sc2c1", "fluorescence, % of triamterene": "-0.212% [at 46 µM]"}, {"smiles": "CCO[Si](OCC)(OCC)c1ccccc1", "fluorescence, % of triamterene": "-0.0914%"}, {"smiles": "C[N+](C)(C)CCCCCCCCCC[N+](C)(C)C", "fluorescence, % of triamterene": "-0.152% [at 46 µM]"}, {"smiles": "CN1[C@@H]2CC[C@H]1CC(OC(=O)C(O)c1ccccc1)C2", "note": "(stereo not given in full)", "outcome": "inactive"}, {"smiles": "CC(C)(C)c1ccc(-c2ccc(C(C)(C)C)cc2)cc1", "fluorescence, % of triamterene": "-0.12%"}, {"smiles": "COc1cccc(OC)c1C(=O)N[C@@H]1C(=O)N2[C@@H]1SC(C)(C)[C@@H]2C(=O)O", "fluorescence, % of triamterene": "0.0349% [at 46 µM]"}, {"smiles": "CC(=O)N1C[C@H](O)C[C@H]1C(=O)O", "fluorescence, % of triamterene": "0.0413% [at 46 µM]"}, {"smiles": "C=CCOCC(O)CO", "note": "(stereo not given)", "fluorescence, % of triamterene": "-0.0276%"}, {"smiles": "N[C@H](C(=O)O)[C@@H](O)c1ccc(O)c(O)c1", "fluorescence, % of triamterene": "8.97% [at 46 µM]"}, {"smiles": "CCNS(=O)(=O)c1ccc(C)cc1", "fluorescence, % of triamterene": "0.112% [at 95.7 µM]"}, {"smiles": "CCCc1nn(C)c2c(=O)[nH]c(-c3cc(S(=O)(=O)N4CCN(C)CC4)ccc3OCC)nc12", "fluorescence, % of triamterene": "-0.0521% [at 46 µM]"}, {"smiles": "[Ca+2]", "fluorescence, % of triamterene": "-0.0354%"}, {"smiles": "CC1=NN(c2cc(S(=O)(=O)O)ccc2Cl)C(=O)C1N=Nc1ccccc1", "note": "(stereo not given)", "fluorescence, % of triamterene": "-0.778%"}, {"smiles": "CCOC(=O)CCC(=O)OCC", "fluorescence, % of triamterene": "-0.244%"}, {"smiles": "CC(N)C12CC3CC(CC(C3)C1)C2", "note": "(stereo not given)", "fluorescence, % of triamterene": "-0.0428% [at 46 µM]"}, {"smiles": "CCCC(C)C(=O)OCC", "note": "(stereo not given)", "fluorescence, % of triamterene": "-0.0404%"}]}]}
